Measured values: the supplement of paper PMC8728848
The entries come from a sample that favours the strongest signals as a whole.

What was measured:
Test in all cases: glycan array binding signal (z-score within array); higher = stronger binding
Conditions in all cases: glycan notation: IUPAC condensed, linker removed
[1] = target: GalNAc(b1-3)Gal(a1-4)Gal(b1-4)GlcNAc(b1-3)Gal(b1-4)Glc
Summary of the method: (§1)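 Negative Z-scores can be read as non-binding. The Z-score is calculated within each array and then averaged across arrays of one protein sequence at different concentrations or buffers and across linkers. Arrays, 3228 in all, were curated from the Consortium for Functional Glycomics database and kept only where the protein sequence was available.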

GalNAc(b1-4)GlcNAc = target: GalNAc(b1-4)GlcNAc
Summary of the method: as §1

GalNAc4S6S(b1-4)GlcNAc = target: GalNAc4S6S(b1-4)GlcNAc
Summary of the method: as §1

[2] = target: GlcNAc(a1-4)Gal(b1-4)GlcNAc(b1-3)Gal(b1-4)[Fuc(a1-3)]GlcNAc(b1-3)Gal(b1-4)[Fuc(a1-3)]GlcNAc
Summary of the method: as §1

[3] = target: GlcNAc(b1-3)Gal(b1-4)GlcNAc(b1-6)[Gal(b1-3)]GalNAc
Summary of the method: as §1

GlcNAc(b1-6)GalNAc = target: GlcNAc(b1-6)GalNAc
Summary of the method: as §1

Kdn(a2-6)Gal(b1-4)GlcNAc = target: Kdn(a2-6)Gal(b1-4)GlcNAc
Summary of the method: as §1

[4] = target: Man(a1-2)Man(a1-2)Man(a1-6)[Man(a1-3)]Man
Summary of the method: as §1

[5] = target: Man(a1-3)[Man(a1-6)]Man(b1-4)GlcNAc(b1-4)[Fuc(a1-6)]GlcNAc
Summary of the method: as §1

[6] = target: Neu5Ac(a2-3)Gal(b1-3)GalNAc(b1-4)[Neu5Ac(a2-3)]Gal(b1-4)Glc
Summary of the method: as §1

[7] = target: Neu5Ac(a2-3)Gal(b1-3)]Neu5Ac(a2-3)Gal(b1-4)]GlcNAc
Summary of the method: as §1

[8] = target: Neu5Ac(a2-3)Gal(b1-4)GlcNAc(b1-2)Man(a1-3)[Neu5Ac(a2-3)Gal(b1-4)GlcNAc(b1-2)Man(a1-6)]Man(b1-4)GlcNAc(b1-4)GlcNAc
Summary of the method: as §1

[9] = target: Neu5Ac(a2-3)Gal(b1-4)GlcNAc(b1-3)Gal(b1-4)GlcNAc(b1-6)[Gal(b1-3)]GalNAc
Summary of the method: as §1

[10] = target: Neu5Ac(a2-3)Gal(b1-4)GlcNAc(b1-3)Gal(b1-4)[Fuc(a1-3)]GlcNAc
Summary of the method: as §1

[11] = target: Neu5Ac(a2-3)Gal(b1-4)GlcNAc(b1-6)[Gal(b1-3)]GalNAc
Summary of the method: as §1

[12] = target: Neu5Ac(a2-3)Gal(b1-4)[Fuc(a1-3)]GlcNAc(b1-3)GalNAc
Summary of the method: as §1

Neu5Ac(a2-3)GalNAc = target: Neu5Ac(a2-3)GalNAc
Summary of the method: as §1

[13] = target: Neu5Ac(a2-6)Gal(b1-4)GlcNAc(b1-2)Man(a1-6)[GlcNAc(b1-2)Man(a1-3)]Man(b1-4)GlcNAc(b1-4)GlcNAc
Summary of the method: as §1

[14] = target: Neu5Ac(a2-6)Gal(b1-4)GlcNAc(b1-2)[Neu5Ac(a2-6)Gal(b1-4)GlcNAc(b1-4)]Man(a1-3)[GlcNAc(b1-4)][Neu5Ac(a2-6)Gal(b1-4)GlcNAc(b1-4)Man(a1-6)]Man(b1-4)GlcNAc(b1-4)GlcNAc
Summary of the method: as §1

[15] = target: Neu5Ac(a2-6)Gal(b1-4)GlcNAc(b1-3)Gal(b1-4)GlcNAc(b1-6)[Gal(b1-3)]GalNAc
Summary of the method: as §1

[16] = target: Neu5Ac(a2-6)Gal(b1-4)GlcNAc(b1-3)[Neu5Ac(a2-6)Gal(b1-4)GlcNAc(b1-6)]GalNAc
Summary of the method: as §1

[17] = target: Neu5Ac(a2-6)Gal(b1-4)GlcNAc(b1-6)[Gal(b1-3)]GalNAc
Summary of the method: as §1

[18] = target: Neu5Ac(a2-8)Neu5Ac(a2-3)Gal(b1-3)GalNAc(b1-4)[Neu5Ac(a2-3)]Gal(b1-4)Glc
Summary of the method: as §1

B1: Aap arpt (Staphylococcus epidermidis) (protein)
chain: NNEAPQMSSTLQAEEGSNAEAPQSEPTKAEEGGNAEAAQSEPTKAEEGGNAEAPQSEPTKAEEGGNAEAAQSEPTKTEEGSNVKAAQSEPTKAEEGSNAEAPQSEPTKTEEGSNAKAAQSEPTKAEEGGNAEAAQSEPTKTEEGSNAEAPQSEPTKAEEGGYAEAPQSEPTKTEEGGNAEAPNVPTIKA
- glycan array binding signal (z-score) [1]: -0.809
- glycan array binding signal (z-score) (GalNAc(b1-4)GlcNAc): -0.143
- glycan array binding signal (z-score) (GalNAc4S6S(b1-4)GlcNAc): 1.06
- glycan array binding signal (z-score) [2]: 2.41
- glycan array binding signal (z-score) [3]: -0.695
- glycan array binding signal (z-score) (GlcNAc(b1-6)GalNAc): 3.2
- glycan array binding signal (z-score) (Kdn(a2-6)Gal(b1-4)GlcNAc): 2.33
- glycan array binding signal (z-score) [4]: -0.012
- glycan array binding signal (z-score) [5]: 1.13
- glycan array binding signal (z-score) [6]: -1.39
- glycan array binding signal (z-score) [7]: 2.21
- glycan array binding signal (z-score) [8]: 3
- glycan array binding signal (z-score) [9]: -0.491
- glycan array binding signal (z-score) [10]: -0.571
- glycan array binding signal (z-score) [11]: 0.944
- glycan array binding signal (z-score) [12]: 0.511
- glycan array binding signal (z-score) (Neu5Ac(a2-3)GalNAc): -0.745
- glycan array binding signal (z-score) [13]: 2.64
- glycan array binding signal (z-score) [14]: -0.548
- glycan array binding signal (z-score) [15]: 0.045
- glycan array binding signal (z-score) [16]: -1.09
- glycan array binding signal (z-score) [17]: 0.173
- glycan array binding signal (z-score) [18]: -1.08
